Screening data as filed in PubChem BioAssay.
This is a sample that favours compounds with a hit; in the whole collection about 2.4% have one here.
HSF1 inh: HSF1 inhibition | NIH3T3-HGL HSE-luciferase, MG132-induced, luminescence 8 h; stronger effect = lower value | activity change, negative = inhibition, % at 7.5 µM (by protocol) | 300,000 tested, 0.77% active | AID 2098;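 active = more than half of replicate wells show activity change below -50%, luminescence cut by over half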;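 also: luciferase reports HSF-1 transcriptional activity via heat shock element; 0% = median of DMSO wells and -100% = zero luminescence signal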
PPC-1+TRAIL kill: compounds killing PPC-1 cancer cells with TRAIL present (potentiator screen, no TRAIL-free arm). 220,000 tested, 0.41% active. cell killing (% activity), % at 4 µM or 5 µM. PPC-1 cells + TRAIL, ATPLite viability luminescence;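 active = cell killing above 50% in the first pass at 4 µM, then a duplicate retest at 5 µM averaging 50% or more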;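 also: plate controls were cells with TRAIL plus DMSO for no effect and medium-only wells lacking cells for full effect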
STAT3 inh: inhibitors of IL-6 induced STAT3 signaling. inhibition, % at 5.5 µM. U3A cells, IL-6 STAT3-luciferase reporter, luminescence; host cell line lacks STAT1. 190,000 tested, 0.89% active. AID 862;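 active = inhibition above the mean inhibition across all screened compounds plus 3 SD, cut at about 44% in these data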;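 also: 0% = DMSO only wells and 100% = 100 µM nifuroxazide control wells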
C8 TRAIL sens: sensitizes caspase-8 expressing cells to TRAIL; 360,000 tested, 1% active; inhibition (viability loss, TRAIL sensitization), % at 10 µM; NB7+C8 cells + TRAIL, ATPlite viability luminescence;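 active = compounds causing at least 50% loss of cell viability in the single-dose screen, relative to plate controls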
STAT1 blocker: reduces IFN-gamma driven STAT1 reporter signal; NIH 3T3 STAT1-luciferase reporter, luminescence; 200,000 tested, 0.35% active; inhibition, % at 5.5 µM; AID 920;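 active = inhibition above a set limit, the mean inhibition across all tested compounds plus 3 SD, cut at about 34% in these data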;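 also: 0% = IFN-gamma with DMSO and 100% = IFN-gamma with 300 µM nifuroxazide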
HSP90 refold inh: inhibitors of HSP90 luciferase refolding in rabbit reticulocyte lysate. inhibition, % at 5.6 µM. luciferase refolding luminescence, 3 h. 290,000 tested, 0.91% active. AID 1789;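 active = inhibition above the screen-wide mean plus 3 SD, computed separately per campaign, cut at about 16% in these data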;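 also: 0% = DMSO wells and 100% = 60 µM geldanamycin wells; inhibitors lower the luminescence because luciferase stays unfolded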
Starred values were filed as active, the others as inactive; · = no result given; ! = a repeat was not active.

SMILES	HSF1 inh	PPC-1+TRAIL kill	STAT3 inh	C8 TRAIL sens	STAT1 blocker	HSP90 refold inh
Nc1[nH]c(C(=O)c2ccccc2)c(-c2ccc(Cl)cc2)c1C(=O)NCc1ccccc1	·	·	·	-8	·	·
O=[N+]([O-])c1cnccc1-n1nnc2ccccc21	·	·	·	-8	·	·
CN(C)c1ccc(/C=C2\CCC/C(=C\c3ccccc3)C2=O)cc1	16	6	12	18	0	-4
NS(=O)(=O)c1ccc(NC(=O)COC(=O)C2(c3ccccc3F)CCCC2)cc1	-57*	4	-3	0	-2	3
Cc1cc2nc(-c3ccc(SCC(=O)Nc4ccc5c(c4)OCCO5)nc3)[nH]c2cc1C	·	46	10	67*	0	-1
CCCCc1c(-c2cccc(Br)c2)ncn1CCc1ccccc1OC	·	·	·	31	·	·
C#Cc1ccc(NC(=O)C2(C)CCN2C(=O)c2ccccc2CCc2ccccc2)cc1 (centres undefined)	·	·	·	89*	·	·
CC1CCN(C(=O)CSc2nc3c(cnn3-c3ccc(Cl)cc3)c(=O)[nH]2)CC1	-86*	15	5	-29	-11	1
O=C(CNC(=O)c1ccccc1F)N/N=C/c1cc(Br)ccc1OC(=O)/C=C/c1ccco1	29	28	9	53*	5	0
CCN1CCN(c2oc(-c3ccccc3C)nc2S(=O)(=O)c2ccccc2)CC1	·	·	·	-8	·	·
COc1ccc(-c2nc(-c3ccccn3)ncc2S(C)(=O)=O)cc1	-5	-12	-2	-7	-6	2
O=C(Nc1ccc(S(=O)(=O)Nc2ncccn2)cc1)c1ccc(Br)cc1	·	·	·	8	·	·
COc1ccc(-c2cc(C(=O)OCC(=O)c3c(N)n(C)c(=O)n(C)c3=O)c3ccccc3n2)cc1	2	20	22	16	-6	-2
COc1ccc(CNC(=O)N2CCc3ccccc3C2)cc1Cl	7	·	·	-20	·	16*
COC(=O)N1C2CCCCC2=NN(c2ccccc2)N1C(=O)OC (centres undefined)	·	·	·	-12	·	·
O=C(CN1CCCc2ccccc21)N1CCc2ccccc21	2	-16	·	10	·	-1
O=C(CCl)Nc1ncc(S(=O)(=O)c2ccc([N+](=O)[O-])cc2)s1	·	·	·	51*	·	·
CCS(=O)(=O)N1CCN(C(=O)c2ccccc2)CC1	-86*	-4	4	-10	2	-4
COC(=O)[C@@]12C[C@@H](CC(=O)NCC3CCCCC3)C(=O)N(CCc3ccc(OC)c(OC)c3)C1=CCC(C)(C)C2	·	·	·	8	·	·
CCOc1ccc(-c2nc(CSCC(=O)NCC3CCCO3)c(C)o2)cc1 (centres undefined)	-57*	·	·	-3	·	7
NC(=O)c1ccccc1N/C=C/C(=O)c1cccs1	21	30	32	58*	-42	4
O=C(CC1SC(=O)N(Cc2cccc3ccccc23)C1=O)Nc1nccs1 (centres undefined)	5	-4	10	53*	4	2
COc1ccc(-n2c(CCc3ccccc3)nnc2SCC(=O)c2ccc(Cl)cc2)cc1	8	16	-15	3	-2	0
Cc1cc(C)cc(C(=O)Nc2nc3ccccc3[nH]2)c1	13	·	·	50*	·	-2
CN1CCN(C(=O)CCn2c(=S)[nH]c3ccccc3c2=O)CC1	·	·	·	-8	·	·
SMILES	HSF1 inh	PPC-1+TRAIL kill	STAT3 inh	C8 TRAIL sens	STAT1 blocker	HSP90 refold inh
CCc1nnc(NC(=O)c2nc(S(=O)(=O)Cc3cccc(C)c3)ncc2Cl)s1	-65*	·	·	98*	·	4
CSCCC(NC(=O)OC(C)(C)C)C(=O)Oc1ccc2c(=O)c(-c3ccc4c(c3)OCCO4)coc2c1 (centres undefined)	·	32	23	56*	-32	4
CS(=O)(=O)N(CC(=O)NCc1ccccc1)C1CCCCC1	-77*	14	4	-1	4	2
Cc1ccc2nc(-c3ccccc3NC(=O)CCC(=O)O)c(=O)[nH]c2c1	-74*	·	·	-3	·	1
COc1ccc(C(=O)Nc2ccc3c(c2)nc(CN2CCCC2)n3C)cc1	-86*	4	28	11	-16	-1
CCOc1cc(/C=N/NC(=O)CN(CCc2ccccc2)S(=O)(=O)c2ccc(NC(C)=O)cc2)ccc1O	-89*	1	12	-8	4	0
COc1ccc(C(=O)Nc2ccc(OCc3ccccc3)cc2)cc1[N+](=O)[O-]	-61*	26	25	20	1	1
CN(C)C(=O)N1CCC(C(=O)NCc2ccc(F)cc2Cl)CC1	-69*	-5	0	-4	-12	2
C=CCN=c1scc(-c2ccccc2)n1/N=C/c1ccccn1	38	30	25	53*!	-126	4
COc1ccc(/C=C/C(=O)Nc2ccccc2C(=O)NCC(c2ccc(OC)cc2)N(C)C)cc1 (centres undefined)	-59*	·	·	32	·	6
Cc1ccc(Nc2nc(-c3ccccc3)cs2)nc1	4	·	·	43	·	15
CSc1nnc(NC(=O)c2ccc(S(=O)(=O)N(C)C)cc2)s1	11	21	8	39	-28	4
CCCCCCCCCC[n+]1cccc2c3ccccc3ccc21	-9	36	87*	44	51*	2
C[C@@H]1C=C(C(=O)N2CCN(Cc3ccc4c(c3)OCO4)CC2)O[C@H](OCCCCO)C1	-8	8	·	-6	11	10
CCOC(=O)[C@]12CCC=C1N(Cc1ccc(Cl)cc1Cl)C(=O)[C@H](CC(=O)NCc1cccs1)C2	·	·	·	7	·	·
O=C(Oc1oc(-c2ccco2)nc1C=Nc1ccccc1)c1ccoc1	-81*	7	6	16	-4	-4
CC(=O)Nc1ccc(NC(=O)CSc2cn(CC(=O)N3CCOCC3)c3ccccc23)cc1	-69*	·	·	-3	·	-2
CN(C)c1ncnc2c1ncn2[C@H]1CN(Cc2ccc(-c3ccccc3)cc2)C[C@@H](CO)O1	·	·	·	-11	·	·
O=S(=O)(c1cnc(Cl)c(Cl)c1)N1CCc2ccccc21	10	80*	·	12	·	15
COc1ccc(-c2ccc(C(=O)Nc3cc(OC)c(OC)c(OC)c3)c3occc23)c(C)c1	·	·	·	16	·	·
COc1ccc(/C=C/C(=O)c2ccc([N+](=O)[O-])o2)cc1	0	·	·	51*	·	·
COc1cc(NC(=O)c2ccccc2Cl)c2ncccc2c1	-5	·	·	26	·	4
CCCCCCn1cc(CN2CC(N3CCN(CCN(C)C)CC3)CS2(=O)=O)nn1 (centres undefined)	·	·	·	5	·	·
Cc1ccc(NC(=O)c2cc(S(=O)(=O)N3CCOCC3)cn2C)cc1Cl	2	·	·	7	·	-2
Cc1cc2c(cc1C)-n1nnnc1C(N1CCCNCC1)C(=O)N2 (centres undefined)	·	·	·	7	·	·
O=C(c1ccco1)N1CCN(c2ccc([N+](=O)[O-])cc2F)CC1	0	·	·	-15	·	-1
